PubChem BioAssay AID1159580 (chemical genetic matrix, 2015)
“And” between values parts separate entries of the source, which are not always exact repeats. Identical values can stand only once. The whole screen tested about 5,500 compounds, of which about 2,000 (36%) were called active. Roughly 18% stayed inconclusive and do not appear here. No stated cut-off is given here; in the data, active means normalized growth mostly below about 0.91 (no sharp cut-off); inconclusive means no clear call, values can overlap the other calls; inactive means mostly above about 0.92. The list shows a part of the results.

Experiment: chemical genetic growth profiling, strain panel (AID 1159580);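 further: tested at 20 µM; growth read once vehicle control cultures reached saturation at 30 °C; 1 = growth at the plate median or of vehicle wells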
Conditions: S. cerevisiae deletion strains, growth OD

Measured: normalized growth

COC(=O)C[C@H]1C(C)(C)[C@@H](O)[C@@H]2CC3=C4C=C(OC)O[C@@H](c5ccoc5)[C@]4(C)CCC3[C@@]1(C)C2=O (some centres not stated)
inactive: locus YAL021C, strain ccr4, stronger effect = lower value 0.996 | locus YAL026C, strain drs2, stronger effect = lower value 0.99 | locus YAL030W, strain snc1, stronger effect = lower value 1 | locus YBL061C, strain skt5, stronger effect = lower value 1.01 | locus YBR009C, strain hhf1, stronger effect = lower value 1.01 | locus YBR021W, strain FUR4, stronger effect = lower value 1.01 | locus YBR023C, strain chs3, stronger effect = lower value 0.997 | locus YBR171W, strain sec66, stronger effect = lower value 0.999 | locus YBR229C, strain ROT2, stronger effect = lower value 1 | locus YBR231C, strain swc5, stronger effect = lower value 1 | locus YBR279W, strain paf1, stronger effect = lower value 0.999 | locus YCL011C, strain gbp2, stronger effect = lower value 1.01 | locus YCL016C, strain dcc1, stronger effect = lower value 0.999 | locus YCL029C, strain bik1, stronger effect = lower value 0.978 | locus YCL061C, strain MRC1, stronger effect = lower value 1.01 | locus YCL069W, strain vba3, stronger effect = lower value 0.983 | locus YCR088W, strain abp1, stronger effect = lower value 0.99 | locus YDL005C, strain med2, stronger effect = lower value 0.989 | locus YDL035C, strain GPR1, stronger effect = lower value 1.01 | locus YDL040C, strain nat1, stronger effect = lower value 0.998 | locus YDL074C, strain BRE1, stronger effect = lower value 1.02 | locus YDL101C, strain DUN1, stronger effect = lower value 1 | locus YDL134C, strain PPH21, stronger effect = lower value 1.01 | locus YDL185W, strain tfp1, stronger effect = lower value 0.982 | locus YDL192W, strain arf1, stronger effect = lower value 0.991 | locus YDR001C, strain nth1, stronger effect = lower value 0.992 | locus YDR069C, strain doa4, stronger effect = lower value 0.998 | locus YDR101C, strain arx1, stronger effect = lower value 1 | locus YDR137W, strain rgp1, stronger effect = lower value 1.01 | locus YDR159W, strain sac3, stronger effect = lower value 0.998 | locus YDR162C, strain NBP2, stronger effect = lower value 0.987 | locus YDR195W, strain ref2 0.962 | locus YDR297W, strain sur2, stronger effect = lower value 0.994 | locus YDR318W, strain mcm21, stronger effect = lower value 0.995 | locus YDR334W, strain swr1, stronger effect = lower value 0.978 | locus YDR335W, strain msn5, stronger effect = lower value 0.994 | locus YDR388W, stronger effect = lower value 0.985 | locus YDR392W, strain spt3, stronger effect = lower value 0.992 | locus YDR502C, strain sam2, stronger effect = lower value 0.982 | locus YEL003W, strain gim4, stronger effect = lower value 0.994 | locus YEL037C, strain rad23, stronger effect = lower value 0.988 | locus YEL061C, strain CIN8 (second series), stronger effect = lower value 0.982 | locus YEL061C, strain CIN8, stronger effect = lower value 1 | locus YER015W, strain faa2, stronger effect = lower value 1 | locus YER016W, strain bim1, stronger effect = lower value 1.01 | locus YER110C, stronger effect = lower value 0.979 | locus YER111C, strain swi4, stronger effect = lower value 1 | locus YER155C, strain BEM2 (second series), stronger effect = lower value 1.02 | locus YER155C, strain BEM2, stronger effect = lower value 1 | locus YER167W, strain BCK2, stronger effect = lower value 1.02 | locus YFR010W, strain ubp6, stronger effect = lower value 0.982 | locus YGL078C, strain dbp3, stronger effect = lower value 0.984 | locus YGL086W, strain mad1, stronger effect = lower value 0.991 | locus YGL167C, strain pmr1, stronger effect = lower value 1.01 | locus YGL173C, strain kem1, stronger effect = lower value 1 | locus YGL227W, strain vid30, stronger effect = lower value 0.983 | locus YGL240W, strain doc1, stronger effect = lower value 1.02 | locus YGL248W, strain PDE1, stronger effect = lower value 0.999 | locus YGL253W, strain hxk2, stronger effect = lower value 0.993 | locus YGR078C, strain PAC10, stronger effect = lower value 1 | locus YGR135W, strain pre9, stronger effect = lower value 0.976 | locus YGR252W, strain gcn5, stronger effect = lower value 0.994 | locus YHR013C, strain ard1, stronger effect = lower value 1.01 | locus YHR027C, strain rpn1, stronger effect = lower value 0.994 | locus YHR030C, strain SLT2, stronger effect = lower value 0.96 | locus YHR079C, strain IRE1 (second series), stronger effect = lower value 0.992 | locus YHR079C, strain IRE1, stronger effect = lower value 0.968 | locus YHR094C, strain hxt1, stronger effect = lower value 0.987 | locus YHR129C, strain ARP1, stronger effect = lower value 1 | locus YHR142W, strain chs7, stronger effect = lower value 0.977 | locus YHR200W, strain rpn10, stronger effect = lower value 0.988 | locus YIL066C, strain RNR3, stronger effect = lower value 1.02 | locus YIL073C, strain SPO22, stronger effect = lower value 0.981 | locus YIL125W, strain kgd1, stronger effect = lower value 0.991 | locus YIR030C, strain dcg1, stronger effect = lower value 0.992 | locus YJL092W, strain hpr5, stronger effect = lower value 0.993 | locus YJL095W, strain BCK1 (second series), stronger effect = lower value 1 | locus YJL095W, strain BCK1, stronger effect = lower value 0.996 and 0.97 | locus YJL115W, strain asf1, stronger effect = lower value 0.985 | locus YJL129C, strain trk1, stronger effect = lower value 0.97 | locus YJL134W, strain LCB3, stronger effect = lower value 1.01 | locus YJL154C, strain vps35, stronger effect = lower value 0.978 | locus YJL164C, strain tpk1, stronger effect = lower value 0.997 | locus YJL166W, strain qcr8, stronger effect = lower value 0.995 | locus YJL168C, strain set2, stronger effect = lower value 0.983 | locus YJL187C, strain SWE1 (second series), stronger effect = lower value 1.01 | locus YJR043C, strain POL32, stronger effect = lower value 1.04 | locus YJR066W, strain TOR1, stronger effect = lower value 0.92 | locus YKL009W, strain mrt4, stronger effect = lower value 0.986 | locus YKL068W, stronger effect = lower value 0.996 | locus YKL085W, strain MDH1 (second series), stronger effect = lower value 0.975 | locus YKL085W, strain MDH1, stronger effect = lower value 0.975 | locus YKL160W, strain elf1, stronger effect = lower value 1.01 | locus YKL190W, strain CNB1, stronger effect = lower value 1 | locus YKR001C, strain vps1, stronger effect = lower value 0.992 | locus YKR026C, strain gcn3, stronger effect = lower value 0.972 | locus YKR091W, strain srl3, stronger effect = lower value 1 | locus YLL001W, strain dnm1, stronger effect = lower value 1 | locus YLL026W, stronger effect = lower value 1.01 | locus YLL041C, strain sdh2, stronger effect = lower value 1.02 | locus YLR027C, strain aat2, stronger effect = lower value 1 | locus YLR039C, strain RIC1, stronger effect = lower value 0.935 | locus YLR058C, strain SHM2, stronger effect = lower value 1.01 | locus YLR102C, strain apc9, stronger effect = lower value 0.987 | locus YLR113W, strain HOG1, stronger effect = lower value 0.998 | locus YLR221C, strain rsa3, stronger effect = lower value 0.998 | locus YLR258W, strain gsy2, stronger effect = lower value 0.993 | locus YLR262C, strain YPT6 (second series), stronger effect = lower value 0.959 | locus YLR262C, strain YPT6, stronger effect = lower value 0.857 | locus YLR268W, strain sec22, stronger effect = lower value 0.997 | locus YLR320W, strain mms22, stronger effect = lower value 1 | locus YLR342W, strain FKS1 (second series), stronger effect = lower value 1.02 | locus YLR342W, strain FKS1, stronger effect = lower value 0.999 | locus YLR357W, strain rsc2, stronger effect = lower value 1.01 | locus YLR370C, strain arc18, stronger effect = lower value 0.993 | locus YLR371W, strain rom2, stronger effect = lower value 0.983 | locus YLR384C, strain iki3, stronger effect = lower value 1 | locus YLR418C, strain cdc73, stronger effect = lower value 0.962 | locus YML016C, strain PPZ1, stronger effect = lower value 1.01 | locus YML032C, strain rad52, stronger effect = lower value 1 | locus YML120C, strain ndi1, stronger effect = lower value 0.998 | locus YML124C, strain tub3, stronger effect = lower value 0.992 | locus YMR058W, strain fet3, stronger effect = lower value 1 | locus YMR078C, strain ctf18, stronger effect = lower value 0.987 | locus YMR125W, strain sto1, stronger effect = lower value 0.993 | locus YMR129W, stronger effect = lower value 0.997 | locus YMR205C, strain PFK2, stronger effect = lower value 1.02 | locus YMR223W, strain ubp8, stronger effect = lower value 0.976 | locus YMR231W, strain pep5, stronger effect = lower value 0.997 | locus YMR307W, strain GAS1, stronger effect = lower value 1 | locus YNL067W, strain RPL9B, stronger effect = lower value 0.997 | locus YNL071W, strain lat1, stronger effect = lower value 0.978 | locus YNL183C, strain NPR1, stronger effect = lower value 0.938 | locus YNL209W, strain ssb2, stronger effect = lower value 0.985 | locus YNL233W, strain BNI4, stronger effect = lower value 1.01 | locus YNL248C, strain rpa49, stronger effect = lower value 0.97 | locus YNL250W, strain rad50, stronger effect = lower value 0.981 | locus YNL271C, strain bni1, stronger effect = lower value 0.985 | locus YNL298W, strain CLA4, stronger effect = lower value 0.984 | locus YNL307C, strain MCK1, stronger effect = lower value 0.98 | locus YNL322C, strain KRE1 (second series), stronger effect = lower value 1.01 | locus YNR049C, strain mso1, stronger effect = lower value 1 | locus YNR052C, strain pop2, stronger effect = lower value 0.979 | locus YOL006C, strain TOP1, stronger effect = lower value 1.03 | locus YOL012C, strain htz1 1.17 | locus YOL147C, strain pex11, stronger effect = lower value 0.986 | locus YOR001W, strain rrp6, stronger effect = lower value 0.989 | locus YOR061W, strain CKA2, stronger effect = lower value 1 | locus YOR069W, strain VPS5, stronger effect = lower value 1 | locus YOR070C, strain gyp1, stronger effect = lower value 0.987 | locus YOR080W, strain dia2, stronger effect = lower value 0.992 | locus YOR083W, strain WHI5, stronger effect = lower value 1.01 | locus YOR106W, strain vam3, stronger effect = lower value 0.98 | locus YOR136W, strain idh2, stronger effect = lower value 0.991 | locus YOR144C, strain elg1, stronger effect = lower value 0.992 | locus YOR184W, strain ser1, stronger effect = lower value 0.994 | locus YOR231W, strain MKK1, stronger effect = lower value 0.98 | locus YOR265W, strain rbl2, stronger effect = lower value 0.993 | locus YOR270C, strain vph1, stronger effect = lower value 0.86 | locus YOR290C, strain snf2, stronger effect = lower value 1.03 | locus YOR316C, strain cot1, stronger effect = lower value 0.981 | locus YPL051W, strain arl3, stronger effect = lower value 1.02 | locus YPL055C, strain LGE1, stronger effect = lower value 1.03 | locus YPL078C, strain atp4, stronger effect = lower value 0.985 | locus YPL106C, strain sse1, stronger effect = lower value 1.02 | locus YPL240C, strain hsp82, stronger effect = lower value 0.991 | locus YPL256C, strain CLN2, stronger effect = lower value 0.955 | locus YPR119W, strain clb2, stronger effect = lower value 0.982 | locus YPR141C, strain kar3, stronger effect = lower value 0.98 | locus YPR163C, strain tif3, stronger effect = lower value 0.981 | locus YPR167C, strain met16, stronger effect = lower value 0.983 | strain wtn01, stronger effect = lower value 1
